# Measured values reported in the supplement of paper PMC4466236.
# The full ranking holds about 33,000 sequences; the median of “E-score (dimensionless, -0.5 to 0.5)” is about -0.058, and the highest 2% start at about 0.35. The list comes from a sample in which the highest values are over-represented; it also holds similar and randomly drawn sequences.
# Tested on: MvaT
# Test: PBM 8-mer E-score (mean of HK and ME arrays) (E-score (dimensionless, -0.5 to 0.5)); higher = stronger relative binding preference
# How it was run: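 Reported values are rank-based E-scores, taken as the mean of two universal arrays and parsed with a custom script. Each 8-mer score falls between -0.5 and 0.5. The arrays, ME and HK, were double-stranded 60-mers with a constant 25-mer primer region and a variable 35-mer region covering all 8-mers. They were probed, by an earlier protocol, with full-length P. aeruginosa MvaT carrying an N-terminal glutathione S-transferase fusion.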
row,Sequence,PBM 8-mer E-score
1,ATTAACAC,0.328
2,GAGATTTA,0.0378
3,CTTATTGA,0.22
4,ACATATTG,0.281
5,CGGTAAAC,0.0615
6,ATATATTC,0.454
7,CCAGGCAC,-0.347
8,CGTATTAC,0.17
9,TACGCACA,0.0888
10,AGATCGAG,-0.129
11,ACGGCAGA,-0.166
12,CAAGTTAA,0.332
13,AATAATTC,0.344
14,CTAGTTTA,0.306
15,ACTCAGTA,0.118
16,AGTCCGAG,-0.29
17,CCTTATAA,0.338
18,CTGAATTA,0.266
19,AAATACCG,0.271
20,AGGATAAA,0.22
21,ACCTACGA,-0.0935
22,CCGAGACA,-0.0391
23,GAGGGTGC,-0.16
24,ACGGATAT,0.113
25,TATTTCCA,0.312

row,Sequence,PBM 8-mer E-score
1,AAGGAGTC,-0.047
2,ATCCCGCC,-0.0462
3,TCAATAAA,0.22
4,ATATAGAA,0.366
5,AGCTCCCG,-0.29
6,TGTTACAA,0.257
7,AAAGACCC,-0.224
8,GCTAATGA,-0.138
9,AGCCACCA,-0.0502
10,GCGATAGC,-0.262
11,CTAATAAA,0.349
12,ACTTAAAT,0.331
13,TAAACTGA,0.205
14,AAAACAAC,0.282
15,GGATAATA,0.403
16,GGTTGATA,0.124
17,ATAATGGG,0.229
18,ATGTTAAT,0.39
19,CTGGCATC,-0.181
20,TCTAGAAA,0.0814
21,GTATATTA,0.438
22,TAGTAACA,0.274
23,CCTATTAG,0.0715
24,AATTCTAG,0.157
25,ACTTAATC,0.187

row,Sequence,PBM 8-mer E-score
1,CGTTAGCA,-0.0988
2,ACGAACGA,-0.115
3,CGATAATA,0.301
4,ATATAACG,0.406
5,CACTATAA,0.312
6,AGGTCCTG,-0.144
7,CGTCTCAA,-0.0154
8,ACGATTAT,0.245
9,AACTTAGT,0.289
10,ATTTAATG,0.376
11,AGTATATC,0.259
12,ATGATATA,0.262
13,ATCCGTTC,-0.0995
14,CTTAAATA,0.337
15,AAGCAGGT,0.0586
16,GGGCCCTA,-0.218
17,ATGACATG,-0.0134
18,TATATTCA,0.373
19,CAAACTTA,0.272
20,CGATATAA,0.395
21,AAGTAATT,0.392
22,CAAATAAA,0.301
23,AATTGTTA,0.377
24,AAGGTGGG,-0.155
25,AATTTATA,0.46

row,Sequence,PBM 8-mer E-score
1,CAGTTCAA,0.0238
2,ACAAAATA,0.39
3,ATTACCGA,0.0931
4,ATAAAAAC,0.274
5,AGGGATGC,-0.182
6,ATATTAGA,0.407
7,CTTATATC,0.184
8,ATAATTAC,0.378
9,AAATAAGG,0.322
10,AGTGTGAA,0.204
11,TTTAAAAA,0.363
12,AATAACGA,0.326
13,AACCTCCC,-0.253
14,ATAATGTC,0.337
15,AGATATTC,0.209
16,CAGGATGG,-0.189
17,CATTTACA,0.339
18,ACTAAAAT,0.39
19,AACCTTAC,-0.0526
20,CTATTGTA,0.34
21,AGTATAAA,0.381
22,AGATATCA,0.194
23,CGTAATAG,0.173
24,TCACCTCA,-0.163
25,TGTTTTAA,0.302

row,Sequence,PBM 8-mer E-score
1,AATTTAAG,0.271
2,GACCCAGC,-0.26
3,CTAAAAAA,0.0548
4,AAAACATT,0.225
5,AAAAATGT,0.0973
6,AATATAAA,0.451
7,GCCACGCA,-0.169
8,CAATAATC,0.19
9,AAGTGCGT,-0.0188
10,TAATAACA,0.379
11,AGCCTTCG,-0.32
12,CTAAATGA,0.126
13,AAATGACT,0.114
14,AACTGTGG,-0.0417
15,ATTTAAAC,0.398
16,GCGTGAAC,-0.168
17,AATTGCAA,0.179
18,ACAAACCA,0.185
19,CCGCACGG,-0.212
20,TACATACA,0.301
21,AAACTTTG,0.317
22,ACTCTGGC,-0.165
23,AAGTATAC,0.338
24,GAGCTGGC,-0.277
25,CGATAGCC,-0.14

row,Sequence,PBM 8-mer E-score
1,CATTATTC,0.363
2,AAAATCAA,0.18
3,CGTTAACA,0.114
4,CAACACCA,0.0286
5,ATAAGTCA,0.17
6,ATATAAAT,0.45
7,ATATGTTA,0.423
8,AATACTAC,0.271
9,AAATATAC,0.333
10,AATAAGAA,0.318
11,CATAAATA,0.358
12,AATTTAGA,0.183
13,CCCCAAAA,-0.131
14,ATAGTAAC,0.271
15,ACCTGTCG,-0.277
16,GAATTATC,0.147
17,AATCAATA,0.283
18,AAAATAAT,0.422
19,GTTGCATA,0.0505
20,AATGGGAT,0.138
21,GATAGTTA,0.311
22,GAAAGGGC,-0.199
23,ATCGGTAA,-3.6e-06
24,AACATACA,0.36
25,GCAGTATA,0.287

row,Sequence,PBM 8-mer E-score
1,ATAATAGG,0.291
2,GCACTTCA,-0.102
3,GTATTAAC,0.39
4,TAACTTAA,0.406
5,AATCTCGA,0.179
6,GATATAGA,0.206
7,CAAGCCTG,-0.209
8,TAACATTA,0.374
9,CGTAATAC,0.208
10,GTATTTCA,0.223
11,ATCTATTA,0.301
12,GTTTCGCA,-0.0431
13,AAAAGTAA,0.28
14,ATGTTAAG,0.178
15,ACATATAT,0.47
16,CACATTAA,0.305
17,ATAACTAA,0.32
18,AGAAAGGG,-0.151
19,AGTTAAAG,0.209
20,CATAATCA,0.227
21,ACTAGTAA,0.24
22,CATCTCCG,-0.186
